Only some compounds are listed: those with a hit (about 0.84% of all), similar ones and a draw of the others.
TR-FRET SRC-2 ct = counter-screen for PPARgamma SRC-2 recruitment agonists: TR-FRET artefact | hits give high values | TR-FRET ratio at 8 µM | 0.4% of 200,000 active | AID 1049
SRC1 TRFRET art = counter-screen for PPARgamma SRC-1 recruitment agonists: TR-FRET artefact; 0.34% of 99,000 active; TR-FRET ratio at 8 µM; TR-FRET detection artefact counter-screen, emission ratio; hits give high values; AID 1051; in the data active = TR-FRET ratio above about 2300
PPARg SRC3 recr = PPARgamma-driven SRC-3 recruitment agonism | biochemical PPARgamma/SRC-3 coactivator recruitment assay | activation, % at 8 µM | 0.26% of 200,000 active | AID 731; in the data active = activation above about 23%;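 also: 0% = DMSO and 100% = reference agonist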
Target sequence (P37231 whole entry, looked up): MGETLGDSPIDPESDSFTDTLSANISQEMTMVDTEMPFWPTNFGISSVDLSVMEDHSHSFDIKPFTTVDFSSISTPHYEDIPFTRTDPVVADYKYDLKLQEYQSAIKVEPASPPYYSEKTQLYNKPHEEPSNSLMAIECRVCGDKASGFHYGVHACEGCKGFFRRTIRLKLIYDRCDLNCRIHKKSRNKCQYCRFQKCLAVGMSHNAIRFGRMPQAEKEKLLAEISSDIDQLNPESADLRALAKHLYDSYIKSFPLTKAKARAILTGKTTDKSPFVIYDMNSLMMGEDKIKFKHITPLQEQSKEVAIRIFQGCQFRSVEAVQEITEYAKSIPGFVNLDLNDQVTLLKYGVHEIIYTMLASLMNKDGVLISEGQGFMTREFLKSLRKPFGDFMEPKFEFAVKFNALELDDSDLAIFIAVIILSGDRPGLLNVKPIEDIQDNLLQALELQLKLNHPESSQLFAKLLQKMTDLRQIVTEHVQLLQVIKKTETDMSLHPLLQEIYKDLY
PPARg SRC1 recr = PPARgamma-driven SRC-1 recruitment agonism | PPARgamma-SRC-1 coactivator recruitment biochemical assay | 0.41% of 200,000 active | P37231 | activation, % at 8 µM; in the data active = activation above about 19%;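 also: 0% = DMSO and 100% = reference agonist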
SRC3 TRFRET art = flags TR-FRET format artefacts in PPARgamma SRC-3 recruitment agonist screen; 0.39% of 99,000 active; AID 1048; TR-FRET ratio at 8 µM; TR-FRET artefact counter-screen, PPARgamma/SRC-3 format; hits give high values
PPARg SRC2 recr = agonists of SRC-2 recruitment by human PPARgamma; P37231; 0.34% of 200,000 active; activation, % at 8 µM; PPARgamma LBD-SRC-2 recruitment, biochemical; in the data active = activation above about 22%;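 also: 0% = vehicle and 100% = reference agonist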
PPARg SRC2 conf = human PPARgamma SRC-2 recruitment agonism, confirmation; shares compounds with PPARg SRC3 recr; 52% of 790 active; AID 1297; biochemical SRC-2 recruitment by PPARgamma; activation, % at 8 µM; in the data active = activation above about 22%;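 also: 0% = vehicle alone and 100% = reference agonist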
PPARg SRC1 conf = confirmation of agonists of SRC-1 recruitment by human PPARgamma; shares compounds with PPARg SRC3 recr; PPARgamma–SRC-1 coactivator recruitment biochemical assay; activation, % at 8 µM; 43% of 790 active; AID 1300; in the data active = activation above about 20%;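 also: 0% = vehicle wells and 100% = reference agonist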
PPARg SRC3 ag = confirmation of agonists of SRC-3 recruitment by human PPARgamma; shares compounds with PPARg SRC3 recr; biochemical PPARgamma-SRC-3 coactivator recruitment, agonist mode; activation, % at 8 µM; 29% of 790 active; AID 1301; in the data active = activation above about 24%;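 also: 0% = vehicle wells and 100% = reference agonist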
Numbers without * were called inactive; · = no result given. Rule as the data show it, unless noted: active = TR-FRET ratio above about 2000; inactive = the rest.

SMILES	TR-FRET SRC-2 ct	SRC1 TRFRET art	PPARg SRC3 recr	PPARg SRC1 recr	SRC3 TRFRET art	PPARg SRC2 recr	PPARg SRC2 conf	PPARg SRC1 conf	PPARg SRC3 ag
O=c1c(O)c(-c2ccc(O)cc2O)oc2cc(O)cc(O)c12	1591	1969	8.8	22.6*	1822	7.3	-4.6	-5.1	-0.3
O=C(O)c1ccc(N2CC3CC(C2)c2cccc(=O)n2C3)c(NS(=O)(=O)c2cccc(C(F)(F)F)c2)c1 (stereo not drawn)	1578	1772	-0.6	-4.9	1516	2.5	·	·	·
C=CCn1c(-c2cc(Cl)ccc2OC)n[nH]c1=S	1913	·	19.7	18.9*	·	26.0*	29.7*	21.5*	21.1
Cc1ccc(NC2c3ncccc3C(=O)N2C2CCCCC2)cc1C (stereo not drawn)	1589	·	6.1	7.9	·	0.0	·	·	·
Cc1ccc(C(C)NC(=O)/C(C#N)=C\c2c(C)[nH]c3ccccc23)cc1 (stereo not drawn)	1569	·	4.5	19.1*	·	9.8	5.5	16.6	14.4
Cc1cc(C)c2c(=O)[nH]c(SCC(=O)NCc3ccccc3)nc2n1	1619	·	-2.6	-2.9	·	-0.7	·	·	·
COc1ccc(CN(C)Cc2nc3scc(-c4ccccc4)c3c(=O)[nH]2)cc1OC	1587	2152	0.2	3.1	1513	-1.9	·	·	·
CCOC(=O)c1sc2nc3c(SCC(=O)O)cc(C(=O)c4ccccc4O)cn3c(=O)c2c1C	1647	1804	2.5	1.7	1620	4.1	·	·	·
CCCC(=O)Nc1nc(C)c(C(C)=O)s1	2441*	2803*	20.9	35.1*	2466*	30.3*	32.1*	21.3*	20.9
CC(=O)c1sc(NC(=O)CCCOc2ccc(Cl)cc2)nc1C	2055*	2292	20.4	22.4*	2343*	27.5*	18.9	15.8	11.9
O=C(O)CSc1c2c(nc3cc(C(=O)N4CCCC4)ccc13)CCCC2	1578	1966	2.4	-0.1	1613	8.9	·	·	·
COc1ccc(/C=N/c2c(-c3ccco3)nc3ccccn23)cc1OC	1874	·	29.1*	33.5*	·	23.0*	16.9	8.0	5.9
Cc1ccc(CNC(=O)Cn2cccc2C(=O)c2ccccc2C)cc1	1444	1729	4.6	6.0	1741	6.9	·	·	·
CNC(=S)N1N=C(c2ccccc2)CC1c1ccccc1Cl (stereo not drawn)	1821	2109	12.3	13.0	2267*	13.8	·	·	·
CNc1ncnc2sc(-c3ccccc3)cc12	1590	2133	-0.3	-1.9	1461	-4.7	·	·	·
Cc1ccc(C)c(NC(=O)CCn2nc(C)cc2C)c1	1479	1581	0.8	0.2	1366	-1.6	·	·	·
C=CCNC(=S)N/N=C/c1cccc([N+](=O)[O-])c1	1549	1888	0.3	-0.3	1349	-1.5	·	·	·
O=C(CSc1c2c(nc3cc(Cl)ccc13)CCCC2)NCCCN1CCOCC1	1791	2212	12.3	24.6*	2060*	26.0*	21.8	17.8	14.0
CC(=O)N1N=C(c2ccc(Br)cc2)CC1c1cn(C)c2ccccc12 (stereo not drawn)	2079*	2488*	20.4	24.1*	2275*	28.3*	36.0*	34.5*	23.8
CCc1ccc(NC(=O)N(CCCN2CCOCC2)C(C)c2cc3cccc(OC)c3o2)cc1 (stereo not drawn)	1538	·	8.2	0.1	·	0.7	·	·	·
Cc1cc2ccccc2n1CCNC(=O)c1ccccc1	1939	·	6.8	2.9	·	7.2	·	·	·
Cc1cc(N2C(=O)C3C4C=CC(C4)C3C2=O)ccc1Br (stereo not drawn)	1326	·	4.8	-9.6	·	-3.5	·	·	·
COc1cccc(C2/C(=C(\O)c3ccc(OC)c(OC)c3)C(=O)C(=O)N2c2cc(C)on2)c1 (stereo not drawn)	1910	·	27.9*	16.7	·	29.2*	24.2*	17.5	14.8
CCNc1ccc2noc3c2c1C(=O)c1ccccc1-3	1616	·	10.7	4.9	·	0.9	·	·	·
CCOCCCNC(=O)/C(C#N)=C/c1ccc(Cl)c([N+](=O)[O-])c1	1826	1865	30.1*	16.0	1683	10.9	10.1	19.5	20.1
COc1ccc2[nH]c(=S)[nH]c2c1	1534	·	10.5	4.7	·	12.6	·	·	·
CCCCC(CC)Cn1c2nc3ccccc3nc2c2c(=N)oc(C)nc21 (stereo not drawn)	2312*	·	-7.5	-4.4	·	47.6*	·	·	·
COc1cc(/C=C/C(=O)OCC(=O)Nc2ccc(C)cc2[N+](=O)[O-])ccc1O	1465	2042	9.1	15.6	1635	24.9*	12.5	8.4	8.2

Bioassay records (PubChem BioAssay)
